Test results as given in PubChem BioAssay (Tox21).
Where “and” joins values, the source holds several entries; their conditions need not be identical. Equal entries are not always repeated. Records with an inconclusive call do not appear. Where a call stands in place of a potency, no number is given. A number with no mark means an inactive call. Calls of active or inactive are those of the source. Unless noted, calls come from the whole dose curve; as a rule, active = well fitted cell-killing curve with a large enough effect in the repeat runs; inconclusive = weak or mixed curves, or effect the other way; inactive = no such curve, though single readings can be large or run the other way.

Assay: qHTS assay for small molecule agonists of the antioxidant response element (ARE) signaling pathway (AID 743202; active = well fitted activation curve with a large enough effect in the signal ratio in the repeat runs, not every such curve was filed as active; the % refers to the signal ratio; note: potency is the fitted concentration of half-maximal effect)
Conditions: HepG2 ARE-bla reporter, beta-lactamase FRET, 16 h; series mostly up to 73.3 µM
Procedure, shortened: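 Agonist mode reporter screen: HepG2 cells with ARE-controlled beta-lactamase are incubated with test compounds for 16 h at 37 C, and beta-lactamase activity is measured as fluorescence of cleaved B/G FRET substrate.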

SMILES	activation	Potency
CCCCCCCCCCCCCC=O	-7.51% [at 8.36 µM]	–
CS(=O)(=O)O	–	inactive
Cc1ccc(Cl)cc1Cl	–	inactive
CN1CCN(c2cc3c(cc2F)c(=O)c(C(=O)O)cn3-c2ccc(F)cc2)CC1	–	inactive
NC(=O)COCCN1CCN(C(c2ccccc2)c2ccc(Cl)cc2)CC1 (configuration not stated)	–	inactive
CC(=O)Nc1c(I)cc(I)c(C(=O)O)c1I	–	inactive
Cc1c(O)cccc1O	–	inactive
CCN1CCC[C@H]1CNC(=O)c1c(O)c(Cl)cc(Cl)c1OC	–	inactive
COC(=O)C1=C(C)NC(C)=C(C(=O)OC)C1c1ccccc1[N+](=O)[O-]	–	inactive
NC(=O)Nc1ccccc1	–	inactive
CC(=O)CC(C)C	–	inactive
CCOC(=O)[C@H](CCc1ccccc1)N[C@@H](C)C(=O)N1[C@H](C(=O)O)C[C@@H]2CCC[C@@H]21	–	inactive
CC(C)CNCC(C)C	–	inactive
NS(=O)(=O)c1cc(C(=O)O)cc(N2CCCC2)c1Oc1ccccc1	–	inactive
COC(=O)c1ccc(C)cc1C1=NC(C)(C(C)C)C(=O)N1 (configuration not stated)	–	inactive
C=CCS(=O)(=O)O	–	inactive
NC(=O)c1ccc(N)cc1	–	inactive
CC(C)OC(=O)c1ccccc1	–	inactive
CCO/C([O-])=N/c1c[n+](N2CCOCC2)no1	–	inactive
CC1(C)CO[C@@H](CC(=O)O)CN1	–	inactive
CC(C)(c1ccc(O)cc1)c1ccc(O)cc1	–	27 µM (active) and 17.5 µM (active)
CN1CC(=O)NC1=N	–	inactive

Assay: qHTS assay for small molecule agonists of the antioxidant response element (ARE) signaling pathway - cell viability counter screen (AID 743203; calls by dose curve; note: nearly all actives have a fitted effect of over 55% in size; note: potency is the fitted concentration of half-maximal effect)
Conditions: ARE-bla HepG2 viability, CellTiter-Glo luminescence, 16 h; series mostly up to 73.3 µM
Procedure, shortened: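 HepG2 cells carrying ARE-driven beta-lactamase; 2,000 cells/well; 5 hrs plating; compound pinned from DMSO; 16 hrs 37C/5% CO2; CellTiter-Glo added; 30 min RT; luminescence.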

SMILES	Potency	viability change, negative = cytotoxic
N=C(N)c1ccc(OCCCOc2ccc(C(=N)N)cc2)cc1	inactive	–
CCCCCCCCCCCCCC=O	–	1.02% [at 8.36 µM]
CS(=O)(=O)O	inactive	–
Cc1ccc(Cl)cc1Cl	inactive	–
CN1CCN(c2cc3c(cc2F)c(=O)c(C(=O)O)cn3-c2ccc(F)cc2)CC1	inactive	–
NC(=O)COCCN1CCN(C(c2ccccc2)c2ccc(Cl)cc2)CC1 (configuration not stated)	inactive	–
O=C1CCCCCCCCCCCN1	inactive	–
Cc1c(O)cccc1O	inactive	–
CCOC(=O)c1c(C)n(C)c2ccc(O)cc12	inactive	–
CO/N=C(/C(=O)N[C@@H]1C(=O)N2C(C(=O)OCOC(=O)C(C)(C)C)=C(C)CS[C@H]12)c1csc(N)n1	inactive	–
CCN1CCC[C@H]1CNC(=O)c1c(O)c(Cl)cc(Cl)c1OC	inactive	–
COC(=O)C1=C(C)NC(C)=C(C(=O)OC)C1c1ccccc1[N+](=O)[O-]	inactive	–
NC(=O)Nc1ccccc1	inactive	–
CC(=O)OC/C=C(\C)CC/C=C(\C)CCC=C(C)C	inactive	–
CC(=O)CC(C)C	inactive	–
c1cnc(N2CCN(Cc3ccc4c(c3)OCO4)CC2)nc1	inactive	–

SMILES	Potency	viability change, negative = cytotoxic
CCOC(=O)[C@H](CCc1ccccc1)N[C@@H](C)C(=O)N1[C@H](C(=O)O)C[C@@H]2CCC[C@@H]21	inactive	–
CC(C)CNCC(C)C	inactive	–
O=C(CCCN1CCC(O)(c2cccc(C(F)(F)F)c2)CC1)c1ccc(F)cc1	inactive	–
NS(=O)(=O)c1cc(C(=O)O)cc(N2CCCC2)c1Oc1ccccc1	inactive	–
CCOC(=O)Nc1ccc(NCc2ccc(F)cc2)nc1N	inactive	–
CCN(Cc1ccncc1)C(=O)C(CO)c1ccccc1 (configuration not stated)	inactive	–
COC(=O)[C@@H](N)Cc1ccc(O)c(O)c1	inactive	–
COC(=O)c1ccc(C)cc1C1=NC(C)(C(C)C)C(=O)N1 (configuration not stated)	inactive	–
C=CCS(=O)(=O)O	inactive	–
NC(=O)c1ccc(N)cc1	inactive	–
CC(C)OC(=O)c1ccccc1	inactive	–
CCCCOCCOCCOCc1cc2c(cc1CCC)OCO2	inactive	–
CCO/C([O-])=N/c1c[n+](N2CCOCC2)no1	inactive	–
CC1(C)CO[C@@H](CC(=O)O)CN1	inactive	–
CN(C)CCCN1c2ccccc2CCc2ccc(Cl)cc21	43.3 µM (active)	–
CC(C)(c1ccc(O)cc1)c1ccc(O)cc1	inactive	–

Assay: qHTS assay for small molecule activators of the heat shock response signaling pathway - cell viability counter screen (AID 743209); note: nearly all actives have a fitted effect of over 50% in size
Conditions: HSE-bla HeLa viability, CellTiter-Glo luminescence, 5 h; series mostly up to 62.6 µM
Procedure, shortened: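 Luminescence from CellTiter-Glo, added after the beta-lactamase FRET read, gave the viability signal. Cells were HSE-bla HeLa treated with DMSO-dissolved compounds for 5 h at 37 C following overnight plating.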

SMILES	outcome	activity change, negative = cytotoxicity
N=C(N)c1ccc(OCCCOc2ccc(C(=N)N)cc2)cc1	inactive	–
CCCCCCCCCCCCCC=O	–	-3.36% [at 5.95 µM]
CS(=O)(=O)O	inactive	–
Cc1ccc(Cl)cc1Cl	inactive	–
CN1CCN(c2cc3c(cc2F)c(=O)c(C(=O)O)cn3-c2ccc(F)cc2)CC1	inactive	–
NC(=O)COCCN1CCN(C(c2ccccc2)c2ccc(Cl)cc2)CC1 (configuration not stated)	inactive	–
CC(=O)Nc1c(I)cc(I)c(C(=O)O)c1I	inactive	–
O=C1CCCCCCCCCCCN1	inactive	–
Cc1c(O)cccc1O	inactive	–
CCOC(=O)c1c(C)n(C)c2ccc(O)cc12	inactive	–
CO/N=C(/C(=O)N[C@@H]1C(=O)N2C(C(=O)OCOC(=O)C(C)(C)C)=C(C)CS[C@H]12)c1csc(N)n1	inactive	–
CCN1CCC[C@H]1CNC(=O)c1c(O)c(Cl)cc(Cl)c1OC	inactive	–
COC(=O)C1=C(C)NC(C)=C(C(=O)OC)C1c1ccccc1[N+](=O)[O-]	inactive	–
NC(=O)Nc1ccccc1	inactive	–
CC(=O)OC/C=C(\C)CC/C=C(\C)CCC=C(C)C	inactive	–
CC(=O)CC(C)C	inactive	–
CCOC(=O)[C@H](CCc1ccccc1)N[C@@H](C)C(=O)N1[C@H](C(=O)O)C[C@@H]2CCC[C@@H]21	inactive	–

SMILES	outcome	activity change, negative = cytotoxicity
CC(C)CNCC(C)C	inactive	–
O=C(CCCN1CCC(O)(c2cccc(C(F)(F)F)c2)CC1)c1ccc(F)cc1	inactive	–
NS(=O)(=O)c1cc(C(=O)O)cc(N2CCCC2)c1Oc1ccccc1	inactive	–
CCOC(=O)Nc1ccc(NCc2ccc(F)cc2)nc1N	inactive	–
CCN(Cc1ccncc1)C(=O)C(CO)c1ccccc1 (configuration not stated)	inactive	–
COC(=O)[C@@H](N)Cc1ccc(O)c(O)c1	inactive	–
COC(=O)c1ccc(C)cc1C1=NC(C)(C(C)C)C(=O)N1 (configuration not stated)	inactive	–
C=CCS(=O)(=O)O	inactive	–
NC(=O)c1ccc(N)cc1	inactive	–
CC(C)OC(=O)c1ccccc1	inactive	–
CCCCOCCOCCOCc1cc2c(cc1CCC)OCO2	inactive	–
CCO/C([O-])=N/c1c[n+](N2CCOCC2)no1	inactive	–
CC1(C)CO[C@@H](CC(=O)O)CN1	inactive	–
CN(C)CCCN1c2ccccc2CCc2ccc(Cl)cc21	inactive	–
CC(C)(c1ccc(O)cc1)c1ccc(O)cc1	inactive	–
CN1CC(=O)NC1=N	inactive	–
